Test systems include SR leukemia; RPMI-8226 leukemia; OVCAR-8 ovarian; OVCAR-5 ovarian; OVCAR-4 ovarian; SK-OV-3 ovarian; IGROV1 ovarian; OVCAR-3 ovarian; HS 578T breast; NCI/ADR-RES ovarian; T-47D breast; BT-549 breast; MDA-MB-435 melanoma; SW-620 colon; MCF7 breast; HCT-116 colon; HCC-2998 colon; KM12 colon; MDA-MB-468 breast.
Assay in all cases: NCI-60 one-dose screen, 48 h (100 = growth as untreated, 0 = no growth, -100 = all killed)
Details in all cases: 10 µM unless noted

This is part of a sample that, as a whole, favours compounds with a hit. Of some 83,000 tested, about 20% had one in any assay.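 Assay: single dose, 48 h. Readout: percent growth (0 = no net growth; negative = cell death). Active: <10.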 Values without a mark were called inactive. The source made the active and inactive calls.

Turning to `O=C(c1ccc(O)cc1)C1[C@H](c2ccc(Cl)cc2)[C@@H](c2ccccc2)NC12C(=O)Nc1ccc(Br)cc12` (stereo partly drawn), the growth in the experiment on SR leukemia is -52.7% (active); with RPMI-8226 leukemia, 3.14% (active); in the experiment with OVCAR-8 ovarian, 5.82% (active); in the experiment with OVCAR-5 ovarian, -19.4% (active); in the experiment with OVCAR-4 ovarian, -8.82% (active); in the experiment with SK-OV-3 ovarian, 22%. The growth is -40.4% (active) with IGROV1 ovarian; 2.42% (active) in the experiment with OVCAR-3 ovarian; -5.94% (active) in the experiment on HS 578T breast; -37.2% (active) with NCI/ADR-RES ovarian; 2.46% (active) in the experiment with T-47D breast; -76.6% (active) in the experiment on BT-549 breast. The growth was -41.1% (active) in the experiment on MDA-MB-435 melanoma; -58.1% (active) in the experiment on SW-620 colon; -22.1% (active) with MCF7 breast; -75% (active) with HCT-116 colon; -88.6% (active) with HCC-2998 colon; -25.4% (active) with KM12 colon. Further, in the experiment on MDA-MB-468 breast, the growth is -61.1% (active).
In the case of `Cn1cc(-c2cc(N)n3nc(-c4c[nH]c5ccc(Cl)cc45)cc3n2)c2cc(Br)cnc21`, the growth with SR leukemia was -40.9% (active); in the experiment on RPMI-8226 leukemia, -43.6% (active); in the experiment on OVCAR-8 ovarian, -60.1% (active); in the experiment with OVCAR-5 ovarian, -61.2% (active); in the experiment with OVCAR-4 ovarian, -54% (active); with SK-OV-3 ovarian it was 65.1%. Further, the growth in the experiment on IGROV1 ovarian was -49.3% (active); in the experiment on OVCAR-3 ovarian, -81% (active); in the experiment with HS 578T breast it was -16.2% (active); in the experiment with NCI/ADR-RES ovarian, -54.7% (active); with T-47D breast, -50% (active); with BT-549 breast it was -16.1% (active). In addition, the growth in the experiment on MDA-MB-435 melanoma is -80.8% (active); in the experiment on SW-620 colon, -79.1% (active); with MCF7 breast, -59.8% (active); with HCT-116 colon it was -74.3% (active); with HCC-2998 colon it was -99% (active); in the experiment with KM12 colon, -68.8% (active). The growth in the experiment with MDA-MB-468 breast is -93.6% (active).
As for `Cc1ccc(S(=O)(=O)Nc2ccc(-c3ccc4c(c3)NC(=O)/C4=C\c3ccc[nH]3)cc2)cc1`, the growth in the experiment on SR leukemia is -3.97% (active); in the experiment with RPMI-8226 leukemia it was 63.6%; with OVCAR-8 ovarian, 86.7%; in the experiment on OVCAR-5 ovarian it was 90.8%; with OVCAR-4 ovarian, 83.3%; with SK-OV-3 ovarian it was 108%. Also, the growth is 93.5% in the experiment with IGROV1 ovarian; 125% in the experiment with OVCAR-3 ovarian; 92.2% in the experiment with HS 578T breast; 89% with NCI/ADR-RES ovarian; 18.8% in the experiment with T-47D breast; 63.7% in the experiment on BT-549 breast. The growth in the experiment with MDA-MB-435 melanoma is 90.1%; in the experiment with SW-620 colon, 47.2%; with MCF7 breast, 3.35% (active); in the experiment on HCT-116 colon it was 60.6%; in the experiment on HCC-2998 colon it was 106%; with KM12 colon, 67.1%. Besides, in the experiment with MDA-MB-468 breast, the growth was -25.8% (active).
Regarding `COc1ccc2c(c1)C(Sc1ccc(F)cc1)c1c(nc(N)c(C#N)c1N)O2` (stereo not drawn), the growth with SR leukemia was 38%; in the experiment on RPMI-8226 leukemia, 71.7%; in the experiment with OVCAR-8 ovarian, 90.1%; in the experiment on OVCAR-5 ovarian it was 122%; in the experiment with OVCAR-4 ovarian it was 97.8%; with SK-OV-3 ovarian, 122%. Further, the growth in the experiment with IGROV1 ovarian was 70.6%; with OVCAR-3 ovarian, 128%; in the experiment on HS 578T breast it was 85.5%; with NCI/ADR-RES ovarian, 95.3%; with T-47D breast it was 79%; with BT-549 breast, 62.1%. The growth in the experiment on MDA-MB-435 melanoma is 91%; in the experiment on SW-620 colon, 84.7%; in the experiment on MCF7 breast, 67.5%; in the experiment with HCT-116 colon, 79.9%; in the experiment with HCC-2998 colon it was 114%; in the experiment with KM12 colon it was 85%. For the same compound, the growth with MDA-MB-468 breast was 99.6%.
Turning to `Fc1ccc(Nc2nnc(-c3c[nH]c4ccccc34)o2)cc1`, the growth with SR leukemia was 70.4%; with RPMI-8226 leukemia, 24.7%; in the experiment on OVCAR-8 ovarian, 85.5%; with OVCAR-5 ovarian, 105%; with OVCAR-4 ovarian, 81.1%; in the experiment with SK-OV-3 ovarian, 83.6%. The growth with IGROV1 ovarian is 50.8%; in the experiment on OVCAR-3 ovarian, 107%; in the experiment on HS 578T breast, 82%; in the experiment on NCI/ADR-RES ovarian, 74.6%; in the experiment on T-47D breast, 47.2%; in the experiment on BT-549 breast it was 67.3%. Moreover, the growth with MDA-MB-435 melanoma was 89.8%; in the experiment on SW-620 colon, 100%; in the experiment with MCF7 breast, 49.9%; in the experiment with HCT-116 colon, 90.3%; in the experiment on HCC-2998 colon, 98.5%; with KM12 colon it was 64.4%. In addition, the growth in the experiment with MDA-MB-468 breast is 32.6%.
With `CC(C)(C)OC(=O)N1C/C(=C\c2ccc(F)cc2)C(=O)/C(=C/c2ccc(F)cc2)C1`, the growth with SR leukemia was -11.1% (active); with RPMI-8226 leukemia, -15.4% (active); in the experiment with OVCAR-8 ovarian, -68.3% (active); in the experiment on OVCAR-5 ovarian it was -81.9% (active); with OVCAR-4 ovarian it was -9.66% (active); in the experiment with SK-OV-3 ovarian it was 0.0941% (active). For the same compound, the growth was -56.8% (active) in the experiment with IGROV1 ovarian; -90% (active) in the experiment with OVCAR-3 ovarian; -6.73% (active) with HS 578T breast; -56.8% (active) with NCI/ADR-RES ovarian; 14.4% with T-47D breast; -88.1% (active) in the experiment on BT-549 breast. Further, the growth in the experiment with MDA-MB-435 melanoma is -82.6% (active); with SW-620 colon, -67.7% (active); with MCF7 breast it was -66.5% (active); with HCT-116 colon, -81.5% (active); in the experiment with HCC-2998 colon, -98% (active); in the experiment on KM12 colon, -90.7% (active). Moreover, in the experiment on MDA-MB-468 breast, the growth was -82.3% (active).
In the case of `O=C(CSc1nc2sc3c(c2c(=O)n1-c1ccc(Cl)cc1)CCCC3)NNC(=O)c1ccc(Br)cc1`, the growth with SR leukemia was 34.4%; with RPMI-8226 leukemia it was 81.3%; in the experiment with OVCAR-8 ovarian, 34.3%; in the experiment with OVCAR-5 ovarian, 58.8%; in the experiment with OVCAR-4 ovarian it was 64%; with SK-OV-3 ovarian it was 80.8%. Further, the growth is 60.3% in the experiment with IGROV1 ovarian; 112% in the experiment with OVCAR-3 ovarian; 56.7% in the experiment on HS 578T breast; 66% in the experiment with NCI/ADR-RES ovarian; 58.5% in the experiment on T-47D breast; 74.5% with BT-549 breast. The growth in the experiment with MDA-MB-435 melanoma was 97.3%; in the experiment with SW-620 colon, 76.1%; in the experiment with MCF7 breast it was 54.1%; with HCT-116 colon it was 64%; in the experiment on HCC-2998 colon, 108%; in the experiment with KM12 colon it was 96.6%. The growth in the experiment on MDA-MB-468 breast was 69.7%.

For the origin of these results see PubChem BioAssay (NCI).
